Source: the supplement of paper PMC7669877
± gives the uncertainty stated by the source.

system: Candidatus Liberibacter solanacearum in potato hairy roots; assay: relative CLso titer (% of untreated control); higher = less inhibition of bacterial titer; conditions: 10 µM; 72 h
Method: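 Primary screen of ~220 Spectrum collection (MicroSource) compounds at 10 µM (0.1% DMSO) on Candidatus Liberibacter solanacearum-infected potato hairy roots in multi-well plates (Gamborg B-5 medium, vacuum infiltrated, 21 °C, dark, 72 h). CLso titer was measured by qPCR of 16S rDNA normalised to potato RPL2 (2^-ddCq), pairwise-standardised against untreated controls, averaged over two biological replicates and expressed as % of untreated.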

Row | SMILES | relative CLso titer
1 | COC(=O)C1=C(C)NC(C)=C(C(=O)OCCN(C)Cc2ccccc2)C1c1cccc([N+](=O)[O-])c1 (centres undefined) | 121 ± 15%
2 | CC(=O)OCC1=C(C(=O)O)N2C(=O)[C@@H](NC(=O)CSc3ccncc3)[C@H]2SC1 | 70.6 ± 0.88%
3 | N=C(NCCCCCCNC(=N)NC(=N)Nc1ccc(Cl)cc1)NC(=N)Nc1ccc(Cl)cc1 | 89.5 ± 36%
4 | Nc1cccc2c1CN(C1CCC(=O)NC1=O)C2=O (centres undefined) | 143 ± 43%
5 | CN1CCC[C@@H]1CCO[C@](C)(c1ccccc1)c1ccc(Cl)cc1 | 44.3 ± 12%
6 | O=C(O)CCC(=O)OC[C@@H](NC(=O)C(Cl)Cl)[C@H](O)c1ccc([N+](=O)[O-])cc1 | 49.1 ± 3.2%
7 | CN(C)[C@@H]1C(O)=C(C(N)=O)C(=O)[C@@]2(O)C(O)=C3C(=O)c4c(O)ccc(Cl)c4[C@@](C)(O)[C@H]3C[C@@H]12 | 35.8 ± 4.5%
8 | COc1cc(NS(=O)(=O)c2ccc(N)cc2)ncn1 | 60.3 ± 11%
9 | C[n+]1cc2c3c(ccc2c2ccc4cc5c(cc4c21)OCO5)OCO3 | 86.7 ± 34%
10 | C[C@@H](O[C@H]1OCCN(Cc2n[nH]c(=O)[nH]2)[C@H]1c1ccc(F)cc1)c1cc(C(F)(F)F)cc(C(F)(F)F)c1 | 117 ± 51%
11 | NS(=O)(=O)c1cc2c(cc1Cl)N=CNS2(=O)=O | 31 ± 2.7%
12 | CCCCCCCCNC(C)C(O)c1ccc(SC(C)C)cc1 (centres undefined) | 80.3 ± 5.9%
13 | C[C@]12CCC(=O)C=C1CC[C@@H]1[C@@H]2[C@@H](O)C[C@@]2(C)[C@H]1CC[C@]2(O)C(=O)CO | 94.9 ± 25%
14 | CCOC(=O)[C@H](CCc1ccccc1)N[C@@H](C)C(=O)N1CCC[C@H]1C(=O)O | 135 ± 34%
15 | Cc1cc(O)cc(C)c1Cl | 30.8 ± 2.8%
16 | CN(CCOc1ccc(CC2SC(=O)NC2=O)cc1)c1ccccn1 (centres undefined) | 87.5 ± 30%
17 | CCCCCCCCCCCCCCCC(=O)OC[C@@H](NC(=O)C(Cl)Cl)[C@H](O)c1ccc([N+](=O)[O-])cc1 | 79.3 ± 10%

Row | SMILES | relative CLso titer
18 | CC(=O)N(O)CCCCCNC(=O)CCC(=O)N(O)CCCCCNC(=O)CCC(=O)N(O)CCCCCN | 210 ± 59%
19 | Clc1cccc(Cl)c1NC1=NCCN1 | 55.5 ± 4.1%
20 | Oc1ccc(Cl)c2cccnc12 | 36.8 ± 11%
21 | CC1=C(C(=O)O)N2C(=O)[C@@H](NC(=O)[C@H](N)C3=CCC=CC3)[C@H]2SC1 | 114 ± 86%
22 | CC(=O)OCC(=O)[C@H]1CC[C@H]2[C@@H]3CCC4=CC(=O)CC[C@]4(C)[C@H]3CC[C@]12C | 104 ± 18%
23 | C[C@]12CC[C@@H]3c4ccc(OC(=O)c5ccccc5)cc4CC[C@H]3[C@@H]1CC[C@@H]2O | 155 ± 66%
24 | COc1ccc([C@H]2COc3c(ccc(O)c3OC)C2)c(OC)c1O | 35.5 ± 2.5%
25 | CCN1CCC[C@H]1CNC(=O)c1cc(S(N)(=O)=O)ccc1OC | 118 ± 86%
26 | C[C@]12CC[C@@H]3c4ccc(O)cc4CC[C@H]3[C@@H]1CC[C@@H]2OC(=O)CCC1CCCC1 | 150 ± 44%
27 | O=C(O)Cc1ccccc1Nc1c(Cl)cccc1Cl | 151 ± 55%
28 | CN(C)CCC=C1c2ccccc2CCc2ccccc21 | 49 ± 2.5%
29 | CCOC(=O)c1cccc(N)c1 | 113 ± 8.9%
30 | CO/N=C(\C(=O)N[C@@H]1C(=O)N2C(C(=O)O)=C(COC(N)=O)CS[C@H]12)c1ccco1 | 149 ± 29%
31 | CC1=C(C(=O)O)N2C(=O)[C@@H](NC(=O)[C@H](N)c3ccc(O)cc3)[C@H]2SC1 | 49.7 ± 6.2%
32 | CC12CCC(CC1=O)C2(C)C (centres undefined) | 97 ± 38%
33 | COc1ccc2c3c1O[C@H]1C[C@@H](O)C=C[C@@]31CCN(C)C2 | 104 ± 28%
34 | O=C(O)CN1C(=O)c2cccc3cccc(c23)C1=O | 145 ± 46%
